The values below come from PubChem BioAssay (NCI).

Values joined by “and” are separate entries in the source; they are usually repeats but may differ in a detail not shown here. Identical values can stand only once. This is part of a sample that, as a whole, favours compounds with a hit. Of some 83,000 tested, about 20% had one in any assay.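 A percent growth of 40 corresponds to 60% growth inhibition; 0 means no net growth; -100 means all cells died. Active threshold: below 10.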 Active and inactive are the calls of the source.

Test systems include NCI-H23 lung; NCI-H226 lung; HOP-62 NSCLC; NCI-H460 lung; HOP-92 NSCLC; NCI-H522 lung; A549/ATCC NSCLC; 786-0 renal; COLO 205 colon; DU-145 prostate; K-562 leukemia; MALME-3M melanoma; MDA-MB-231 breast; RXF 393 renal; SF-268 CNS; SF-295 CNS; SF-539 CNS; UACC-257 melanoma; M14 melanoma; NCI-H322M lung.
Common to all, as to assay: NCI-60 one-dose screen, 48 h (100 = growth as untreated, 0 = no growth, -100 = all killed)
Common to all, as to conditions: 10 µM unless noted

As for `C[C@@H]1C/C=C\C(=O)O[C@H](/C=C/C#C/C=C/C(C)(C)[C@@H](O)c2cccc(O)c2Br)[C@@H](C)/C=C/[C@H](C)C[C@H](OC(N)=O)C1`, the growth is 40.6% (inactive) in the experiment on NCI-H23 lung; 20.1% (inactive) in the experiment on NCI-H226 lung; 13.1% (inactive) in the experiment with HOP-62 NSCLC; 17.1% (inactive) in the experiment with NCI-H460 lung; 9.34% (active) in the experiment with HOP-92 NSCLC; 16.7% (inactive) in the experiment on NCI-H522 lung. Also, the growth in the experiment with A549/ATCC NSCLC was 28.5% (inactive); in the experiment on 786-0 renal, 37.2% (inactive); in the experiment on COLO 205 colon, -26.1% (active); in the experiment with DU-145 prostate, 47.6% (inactive); with K-562 leukemia, 6.76% (active); in the experiment with MALME-3M melanoma it was 28.4% (inactive). Further, the growth was 2.09% (active) in the experiment on MDA-MB-231 breast; 27.4% (inactive) in the experiment on RXF 393 renal; 40.4% (inactive) in the experiment on SF-268 CNS; -6.34% (active) with SF-295 CNS; 30.6% (inactive) with SF-539 CNS; -11.1% (active) in the experiment with UACC-257 melanoma. Also, the growth in the experiment with M14 melanoma was 0.391% (active).
`CCOC(=O)C1C(C=C(C)C)C1(C)C` (stereo not drawn): the growth is 101% (inactive) in the experiment on NCI-H23 lung; 107% (inactive) with NCI-H226 lung; 98.7% (inactive) with HOP-62 NSCLC; 103% (inactive) in the experiment with NCI-H460 lung; 84.6% (inactive) with HOP-92 NSCLC; 97.5% (inactive) in the experiment with NCI-H522 lung. In addition, the growth in the experiment on A549/ATCC NSCLC was 98.9% (inactive); in the experiment with 786-0 renal, 105% (inactive); in the experiment on COLO 205 colon it was 109% (inactive); in the experiment with DU-145 prostate, 108% (inactive); in the experiment on K-562 leukemia it was 155% (inactive); in the experiment with MALME-3M melanoma, 140% (inactive). Moreover, the growth with MDA-MB-231 breast was 106% (inactive); with RXF 393 renal, 114% (inactive); in the experiment with SF-268 CNS, 101% (inactive); with SF-295 CNS it was 101% (inactive); in the experiment on SF-539 CNS it was 93.5% (inactive); in the experiment on UACC-257 melanoma, 106% (inactive). The growth in the experiment on M14 melanoma was 106% (inactive).
As for `COC12CC3C4=CCOC5CC(=O)N6c7ccccc7C1(CCN2C4)C6C53` (stereo not drawn), the growth with NCI-H23 lung is 102% (inactive); with NCI-H226 lung it was 103% (inactive); in the experiment with HOP-62 NSCLC, 99.1% (inactive); in the experiment with NCI-H460 lung, 109% (inactive); with HOP-92 NSCLC, 102% (inactive); in the experiment with NCI-H522 lung, 89.9% (inactive). The growth in the experiment with A549/ATCC NSCLC was 91.2% (inactive); in the experiment on 786-0 renal it was 99.1% (inactive); in the experiment on COLO 205 colon it was 105% (inactive); with DU-145 prostate it was 117% (inactive); with MALME-3M melanoma, 112% (inactive); in the experiment with MDA-MB-231 breast it was 106% (inactive). The growth was 129% (inactive) with RXF 393 renal; 111% (inactive) with SF-268 CNS; 111% (inactive) in the experiment with SF-295 CNS; 100% (inactive) in the experiment with SF-539 CNS; 84% (inactive) in the experiment with UACC-257 melanoma; 99.2% (inactive) in the experiment on M14 melanoma.
`C=C1C(=O)OC2CC3(C)OC3C3OC3C3=CC(OC3=O)C12` (stereo not drawn): the growth in the experiment with NCI-H23 lung was 93.8% (inactive) and 101% (inactive); with NCI-H322M lung, 98.7% (inactive) and 101% (inactive); with HOP-62 NSCLC, 96.8% (inactive) and 115% (inactive); in the experiment with NCI-H460 lung, 114% (inactive) and 105% (inactive); with HOP-92 NSCLC, 9.95% (active); in the experiment with NCI-H522 lung it was -74.9% (active) and -76.6% (active). Moreover, the growth is 93.1% (inactive) and 105% (inactive) with A549/ATCC NSCLC; 96% (inactive) and 108% (inactive) in the experiment with 786-0 renal; -77.1% (active) in the experiment on COLO 205 colon; 109% (inactive) and 111% (inactive) with DU-145 prostate; -0.414% (active) and 6.29% (active) with K-562 leukemia; -53.4% (active) and -59.2% (active) in the experiment on MALME-3M melanoma. Moreover, the growth is 104% (inactive) and 107% (inactive) in the experiment with MDA-MB-231 breast; 8.42% (active) and 68.4% (inactive) in the experiment with RXF 393 renal; 99.2% (inactive) and 109% (inactive) in the experiment on SF-268 CNS; 103% (inactive) and 97.9% (inactive) in the experiment with SF-295 CNS; 101% (inactive) and 96.3% (inactive) in the experiment on SF-539 CNS; 53.6% (inactive) and 82.2% (inactive) in the experiment with UACC-257 melanoma. For the same compound, the growth in the experiment with M14 melanoma was 88.3% (inactive) and 91.9% (inactive).
Consider `CC1(C)N=C(N)N=C(N)N1c1ccc(CCC(=O)Nc2ccc(S(=O)(=O)F)cc2)cc1`, for which the growth was 65.3% (inactive) in the experiment with NCI-H226 lung; 47.1% (inactive) in the experiment with HOP-62 NSCLC; 14.5% (inactive) in the experiment on NCI-H460 lung; 70.8% (inactive) in the experiment with HOP-92 NSCLC; 23.6% (inactive) in the experiment on NCI-H522 lung; 18.9% (inactive) in the experiment on A549/ATCC NSCLC. The growth in the experiment on 786-0 renal is 21.3% (inactive); with COLO 205 colon it was 28.8% (inactive); with DU-145 prostate, 28.1% (inactive); with K-562 leukemia it was 12.9% (inactive); with MALME-3M melanoma it was 47% (inactive); with MDA-MB-231 breast it was 76.4% (inactive). The growth in the experiment on RXF 393 renal is 47.3% (inactive); with SF-268 CNS it was 25.1% (inactive); in the experiment with SF-295 CNS, 40.3% (inactive); with SF-539 CNS, 28.7% (inactive); in the experiment on UACC-257 melanoma, 41.1% (inactive); with M14 melanoma it was 35.9% (inactive).
With `O=S(=O)(c1ccc(O)cc1)c1ccccc1O`, the growth in the experiment with NCI-H226 lung is 104% (inactive); in the experiment on NCI-H322M lung, 111% (inactive); in the experiment with HOP-62 NSCLC, 101% (inactive); in the experiment on NCI-H460 lung it was 105% (inactive); with HOP-92 NSCLC it was 100% (inactive); with A549/ATCC NSCLC it was 112% (inactive). Besides, the growth is 112% (inactive) in the experiment with COLO 205 colon; 111% (inactive) in the experiment on DU-145 prostate; 98% (inactive) in the experiment with K-562 leukemia; 113% (inactive) in the experiment with MALME-3M melanoma; 98.9% (inactive) with MDA-MB-231 breast; 117% (inactive) in the experiment on RXF 393 renal. Also, the growth was 97.3% (inactive) in the experiment on SF-268 CNS, 112% (inactive) in the experiment on SF-295 CNS, 103% (inactive) in the experiment on SF-539 CNS and 111% (inactive) in the experiment with UACC-257 melanoma.
On to `CC[C@H](C)[C@H](NC(=O)[C@H]1CCCCN1C)C(=O)N(C)[C@H](C[C@@H](OC(C)=O)c1nc(C(=O)NC23C4C5C2C2C3C4C52C(=O)OC)cs1)C(C)C` (stereo partly drawn), for which the growth in the experiment with NCI-H23 lung is 18.6% (inactive); in the experiment on NCI-H226 lung it was 14.3% (inactive); with HOP-62 NSCLC, 21.5% (inactive); in the experiment with NCI-H460 lung, 12.6% (inactive); with HOP-92 NSCLC, -1.14% (active); with NCI-H522 lung, -16.1% (active). Moreover, the growth in the experiment on A549/ATCC NSCLC is 7.26% (active); with 786-0 renal it was 13.7% (inactive); in the experiment on COLO 205 colon it was -42.8% (active); with DU-145 prostate, -7.13% (active); in the experiment with K-562 leukemia, 6.1% (active); in the experiment on MALME-3M melanoma, 56.9% (inactive). Also, the growth was 20.3% (inactive) with MDA-MB-231 breast; 34.2% (inactive) with RXF 393 renal; 24.9% (inactive) with SF-268 CNS; 6.06% (active) in the experiment with SF-295 CNS; -11.4% (active) in the experiment with SF-539 CNS; 46.4% (inactive) in the experiment with UACC-257 melanoma. Besides, the growth with M14 melanoma is 10.2% (inactive).
